# PAFAH2 FP inh: PAFAH2 enzyme inhibitors, primary screen, biochemical, fluorescence polarization, human; Platelet-activating factor acetylhydrolase 2, cytoplasmic (Homo sapiens), Q99487; recombinant PAFAH2, FP-rhodamine activity probe; inhibition, % at 3.39 µM; 340,000 tested, 0.99% active;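 active means inhibition above the mean over all tested compounds plus 3 SD, cut at about 30% in these data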;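 further: inhibitors block probe labeling of enzyme so polarization drops; 0% = enzyme with DMSO and 100% = wells lacking PAFAH2 protein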
# pPAFAH inh: pPAFAH enzyme inhibitors, primary screen, biochemical, fluorescence polarization, human | Platelet-activating factor acetylhydrolase (Homo sapiens), Q13093 | recombinant pPAFAH, FP-rhodamine probe fluorescence polarization | inhibition, % at 3.39 µM | 330,000 tested, 1.5% active;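 active means inhibition above the mean inhibition across the screen plus 3 SD, cut at about 25% in these data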;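 further: inhibitors block binding of the rhodamine activity-based probe so polarization drops; 0% = enzyme with DMSO and 100% = wells lacking pPAFAH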
# PAFAH1B3 FP inh: PAFAH1B3 enzyme inhibitors, primary screen, biochemical, fluorescence polarization, human | Platelet-activating factor acetylhydrolase IB subunit alpha1 (Homo sapiens), Q15102 | recombinant PAFAH1B3, FP-rhodamine probe | inhibition, % at 3.39 µM | 340,000 tested, 0.28% active | AID 492972, 2010;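 active means inhibition above the screen-wide average of all tested compounds plus 3 SD, cut at about 25% in these data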;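 further: 0% = enzyme with DMSO only and 100% = wells lacking PAFAH1B3 protein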
# PAFAH1B2 FP inh: PAFAH1B2 enzyme inhibitors, primary screen, biochemical, fluorescence polarization, human | recombinant PAFAH1B2, FP-rhodamine activity probe | inhibition, % at 3.39 µM | 340,000 tested, 1.2% active | AID 492953, 2010;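 active means inhibition above the mean of all tested compounds plus 3 SD, cut at about 24% in these data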;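 further: 0% = enzyme with DMSO and 100% = wells lacking PAFAH1B2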
# Fam108B inh: mouse Fam108B serine hydrolase inhibitors, primary screen, counter-screen for RBBP9 inhibitor project, biochemical, fluorescence polarization; inhibition, % at 9.51 µM; recombinant Fam108B, FP-Rh probe fluorescence polarization; 300,000 tested, 0.33% active;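 active means inhibition above the screen mean inhibition plus 3 SD, computed separately per campaign, cut at about 18% in these data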;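 further: inhibitors lower polarization as less probe binds the enzyme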
# PME-1 primary: PME-1 inhibitors via competitive probe labeling, primary screen, biochemical, fluorescence polarization, FP-Rh probe, HTS | recombinant PME-1 | inhibition, % at 5.9 µM | 320,000 tested, 0.53% active | AID 2130, 2009;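 active means inhibition above the campaign mean of all compounds plus 3 SD, cut at about 26% in these data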;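 further: competitive labeling of PME-1 active site by serine hydrolase directed probe; 0% = PME-1 with DMSO and 100% = wells lacking PME-1 enzyme; inhibitors block probe labeling so polarization falls and inhibition rises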
# Target sequence (Q9Y570 whole entry, looked up): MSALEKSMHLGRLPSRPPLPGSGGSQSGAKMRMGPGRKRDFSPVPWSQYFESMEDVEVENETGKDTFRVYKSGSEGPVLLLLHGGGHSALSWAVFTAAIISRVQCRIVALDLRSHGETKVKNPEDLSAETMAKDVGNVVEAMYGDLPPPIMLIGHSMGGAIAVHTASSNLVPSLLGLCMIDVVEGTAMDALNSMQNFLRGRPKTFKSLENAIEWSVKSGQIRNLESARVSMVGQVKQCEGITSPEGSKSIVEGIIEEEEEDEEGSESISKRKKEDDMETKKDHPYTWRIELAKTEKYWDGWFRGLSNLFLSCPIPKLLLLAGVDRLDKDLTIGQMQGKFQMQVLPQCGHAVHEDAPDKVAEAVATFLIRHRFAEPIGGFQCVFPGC
# An asterisk follows results filed as active; · = no result shown. Rows were chosen to be rich in hits. Some 2.9% of all compounds tested hit in one or more screens of this group.
SMILES,PAFAH2 FP inh,pPAFAH inh,PAFAH1B3 FP inh,PAFAH1B2 FP inh,Fam108B inh,PME-1 primary
COc1ccc(NC(=O)COC(=O)c2ccc3c(c2)OCCO3)cc1OC,14.2,3.6,3.4,-2.2,·,-3.8
O=C(NNC(=O)c1ccc(NC(=O)c2ccccc2)cc1)c1ccc(F)cc1,-1.8,-2.3,5.3,2.8,0.0,-7.5
Cc1noc(C)c1CSCC(=O)Nc1ccccc1N1CCCCC1,-3.8,7.0,1.6,29.5*,4.2,-0.9
CC(C)NC(=O)CC1C(=O)NCCN1CC(c1ccccc1)c1ccccc1 (stereo not drawn),-2.2,28.6*,8.1,-1.1,-1.1,2.5
O=C(NC(Cc1ccccc1)C(=O)O)C1CCN(S(=O)(=O)c2cccc(C(F)(F)F)c2)CC1 (stereo not drawn),-3.3,27.3*,7.8,11.3,-1.2,8.6
CC(=O)CSc1ccc(-c2nc3cc(C)c(C)cc3[nH]2)cn1,0.4,7.0,3.4,8.1,-5.3,-20.7
COc1ccc(-n2cc(-c3ccccc3)c3c(NCCOCCO)ncnc32)cc1,-8.5,28.2*,6.4,-0.3,2.5,2.7
CCOc1cc(CNc2ccc(N3CCCCC3)cc2)cc(Br)c1OCC(=O)NC(C)(C)C,0.9,2.0,7.9,7.1,-2.4,-0.9
COC(=O)C(=O)C1CCc2c(Cl)cc(OC)c(OC)c2C1=O (stereo not drawn),-0.2,·,3.9,1.8,·,·
CC(=O)C[C@@H](O)CC(=O)[C@H]1OC(=O)CCCCCCCCc2ccccc21,-2.9,-0.1,4.0,43.5*,·,·
CCc1n[nH]c(=S)n1/N=C/c1ccc(N(C)c2ccccc2)cc1,-0.9,25.6*,11.4,-6.2,5.3,13.9
COc1ccc(OC)c(NC(=O)CCC(=O)Nc2nnc(C(F)(F)F)s2)c1,3.6,3.9,8.6,0.8,-0.6,-11.2
C=CCNc1nc(C(=O)OCC(=O)NCc2cccc(Cl)c2)cs1,28.5,24.8*,4.0,2.4,·,1.5
CN(CC(=O)Nc1ccc(F)c(F)c1F)C(=O)C1CC(=O)N(c2ccc3c(c2)OCCO3)C1 (stereo not drawn),0.0,5.1,-6.4,5.6,1.6,-8.5
CCOc1cc(N(CC)CC)ccc1/C=C(/C#N)c1nc2ccccc2[nH]1,14.4,26.8*,15.1,12.7,8.0,29.9*
CC(C)c1ccc(N2C(=O)/C(=C/N(C)C)SC2=S)cc1,11.3,29.5*,12.0,14.7,-21.2,-2.4
Brc1cc2c(cc1/C=N/Nc1nc(N3CCCC3)nc(N3CCOCC3)n1)OCO2,-9.9,1.5,7.8,1.6,2.6,2.7
COc1ccccc1NC(=O)c1cc2c(CO)cnc(C)c2oc1=Nc1cccc(C(N)=O)c1,6.9,24.6*,9.1,1.1,0.6,0.3
Cc1cc(OCC(=O)NCCCN2CCCC2=O)c2c(C)cc(=O)oc2c1,7.0,0.3,3.5,0.5,0.6,3.4
CC(C)CNC(=O)C(=O)NN=C1CCCCCC1,-9.0,1.1,8.2,-4.2,2.7,4.1
O=C(NCCCCNC(=O)c1ccccc1F)c1ccccc1F,1.6,2.6,4.6,1.6,-0.4,-3.1
NS(=O)(=O)c1ccc(NC(=O)COC(=O)CCc2ccccc2)cc1,-3.3,-2.7,7.1,4.1,-5.9,0.1
O=C(NCc1ccc(Cl)cc1)C(=O)NCC1OCCN1S(=O)(=O)c1cc(F)ccc1F (stereo not drawn),3.4,11.3,-0.4,30.0*,-0.9,1.2
